Reference: PubChem BioAssay (Tox21)
Records with an inconclusive call do not appear. Calls of active or inactive are those of the source. Unless noted, the call rests on the fitted dose curve; in most records, active means well fitted curve in the direction sought with a large enough effect in the repeat runs; inconclusive means weak or mixed curves; inactive means no such curve, though single readings can be large; an effect the other way counts as inactive or inconclusive.

Experiments:
[1] = A CellTox Green Cytotoxicity Assay to monitor cytotoxicity in HEK293 cells - 8 hour (AID 1224884); further: nearly all actives have a fitted effect of over 35% in size
How it was run: (§1)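 Each value comes from one timepoint of a single continuous run in which HEK293 cells with CellTox Green were exposed to compound for up to 40 h at 37 C, dye fluorescence rising with cell death.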

[2] = qHTS RealTime-Glo MT Cell Viability Assay in HepG2 cells - 16 hour (AID 1224885); further: nearly all actives have a fitted effect of over 50% in size
How it was run: (§2)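 Viability was tracked continuously by NanoLuc luminescence from prosubstrate reduced by living HepG2 cells, at successive time points over 40 h of compound exposure. Cells with reagent were preincubated 5 h at 37 °C before compound addition.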

[3] = qHTS RealTime-Glo MT Cell Viability Assay in HEK293 cells - 24 hour (AID 1224886); further: nearly all actives have a fitted effect of over 50% in size; further: potency means the concentration at half of the fitted maximal effect
How it was run: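 Viability tracked continuously by luminescence as live cells reduce a prosubstrate for NanoLuc; HEK293 cells preincubated 5 h, compound-treated at 37 C, and read at 0, 8, 16, 24, 32 and 40 h.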

[4] = qHTS RealTime-Glo MT Cell Viability Assay in HEK293 cells - 8 hour (AID 1224887); further: nearly all actives have a fitted effect of over 50% in size; further: potency means the concentration at half of the fitted maximal effect
How it was run: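 qHTS format; HEK293 cells with NanoLuc/prosubstrate reagent, 37 C/5% CO2 for 5 h pre-dosing; compounds 23 nL in DMSO; luminescence at each time point reflects viable cells.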

[5] = A CellTox Green Cytotoxicity Assay to monitor cytotoxicity in HEK293 cells - 16 hour (AID 1224888); further: nearly all actives have a fitted effect of over 35% in size
How it was run: as §1

[6] = qHTS RealTime-Glo MT Cell Viability Assay in HepG2 cells - 0 hour (AID 1224889); further: nearly all actives have a fitted effect of over 50% in size
How it was run: as §2

[7] = qHTS assay to identify small molecule antagonists of the estrogen receptor alpha (ER-alpha) signaling pathway using the BG1 cell line in the presence of 0.1 nM 17-beta-estradiol - cell viability counter screen (AID 1259241); further: nearly all actives have a fitted effect of over 40% in size
How it was run: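 Viability in VM7Luc4E2 cells after 22 hr compound exposure under 0.1 nM 17beta-estradiol stimulation, by CellTiter-Fluor.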

[8] = qHTS assay to identify small molecule antagonists of the androgen receptor (AR) signaling pathway using the MDA cell line in the presence of 0.5 nM R1881 - cell viability counter screen (AID 1259242); further: nearly all actives have a fitted effect of over 45% in size
How it was run: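 Fluorescence from CellTiter-Fluor, which reports protease activity of live cells, was read 30 min after reagent addition to MDA-kb2 cells that had been incubated 16 hr with compound and 0.5 nM R1881.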

[9] = qHTS assay to identify small molecule phospholipidosis (PLD) inducers (AID 1259344; active means well fitted curve in the direction sought with a large enough effect; an effect the other way counts as inactive or inconclusive)
How it was run: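 Quantitative HTS in HepG2: compound plus LipidTOX Red dye for 24 h, paraformaldehyde fixation with Hoechst 33342, widefield high-content imaging; amiodarone as positive and DMSO as negative control.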

[10] = qHTS assay to identify small molecule HDAC inhibitors - cell viability counter screen (AID 1259365)
How it was run: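 Cytotoxicity was gauged in wild-type HCT-116 cells after a brief 2hr treatment with DMSO-dissolved compounds at 37C and 5% CO2, using CellTiter-Glo luminescence developed for 30min at room temperature.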

[11] = qHTS assay to identify small molecule agonists of the sonic hedgehog signaling (Shh) pathway - cell viability counter screen (AID 1259366); further: nearly all actives have a fitted effect of over 50% in size; further: potency means the concentration at half of the fitted maximal effect
How it was run: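 Stable Gli1-Luc NIH/3T3 clone, 2,000 cells/well. Compound exposure 24hr at 37C. Read-out: CellTiter-Fluor fluorescence.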

[12] = qHTS assay to identify small molecule antagonists of the sonic hedgehog signaling (Shh) pathway - cell viability counter screen (AID 1259367); further: nearly all actives have a fitted effect of over 55% in size; further: potency means the concentration at half of the fitted maximal effect
How it was run: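 Seed 3T3 Gli1-Luc cells at 2,000 per well; incubate 4 hr; add compound in DMSO, then conditioned medium; incubate at 37C with 5% CO2; add CellTiter-Fluor after 23 hr; read fluorescence 1 hr later.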

[13] = qHTS assay to identify small molecule agonists of the sonic hedgehog signaling (Shh) pathway (AID 1259368; calls by dose curve;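 further: NIH/3T3-derived 3T3Gli1-Luc cells carrying a stable Gli1-driven firefly luciferase reporter; series mostly up to about 92 µM; nearly all actives have a fitted effect of over 15% in size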)
How it was run: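 Luminescent signal was taken as a measure of Gli1-controlled luciferase expression in stably transfected NIH/3T3-derived cells that had been treated for 24 hr with compounds delivered in DMSO.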

[14] = A CellTox Green Cytotoxicity Assay to monitor cytotoxicity in HepG2 cells - 0 hour (AID 1224882); further: nearly all actives have a fitted effect of over 35% in size
How it was run: (§3)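 Continuous culture of HepG2 cells with a membrane-impermeant DNA dye; rising fluorescence marks dead cells. Compound exposure lasted up to 40 h at 37 C, with reads every 8 h from 0 h.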

[15] = A CellTox Green Cytotoxicity Assay to monitor cytotoxicity in HepG2 cells - 32 hour (AID 1224883); further: nearly all actives have a fitted effect of over 50% in size; further: potency means the concentration at half of the fitted maximal effect
How it was run: as §3

[16] = A CellTox Green Cytotoxicity Assay to monitor cytotoxicity in HepG2 cells - 8 hour (AID 1224890); further: nearly all actives have a fitted effect of over 45% in size
How it was run: as §3

[17] = qHTS assay to identify small molecule HDAC inhibitors (AID 1259364); further: top concentration of the series differs between compounds; nearly all actives have a fitted effect of over 45% in size
How it was run: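 Endogenous HDAC class I/II activity was measured in wild-type HCT-116 cells by HDAC-Glo luminescence after 2 h compound treatment.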

[18] = A CellTox Green Cytotoxicity Assay to monitor cytotoxicity in HEK293 cells - 32 hour (AID 1224881); further: nearly all actives have a fitted effect of over 40% in size
How it was run: as §1

[19] = molecular target: Estrogen receptor (Homo sapiens) (UniProt P03372); assay: qHTS assay to identify small molecule antagonists of the estrogen receptor alpha (ER-alpha) signaling pathway using the BG1 cell line in the presence of 0.1 nM 17-beta-estradiol (AID 1259244); further: nearly all actives have a fitted effect of over 50% in size; further: potency means the concentration at half of the fitted maximal effect
How it was run: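 Quantitative high-throughput screen in VM7Luc4E2 cells: compound plus 0.1 nM E2 (final), 22 h, 37C, 5% CO2; ONE-Glo added, 30 min room temperature, luminescence measured.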

[20] = molecular target: Androgen receptor (Homo sapiens) (UniProt P10275); assay: qHTS assay to identify small molecule antagonists of the androgen receptor (AR) signaling pathway using the MDA cell line in the presence of 0.5 nM R1881 (AID 1259243); further: nearly all actives have a fitted effect of over 50% in size
How it was run: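 Inhibition of R1881 (0.5 nM final) induced reporter signal was measured in human MDA-kb2 cells; note the MMTV promoter also responds to GR. Exposure lasted 16 hr at 37C.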
On the % scale 0 is the no-effect control and ±100 the full control effect.

Sequence of Estrogen receptor (Homo sapiens) (P03372 whole entry, looked up): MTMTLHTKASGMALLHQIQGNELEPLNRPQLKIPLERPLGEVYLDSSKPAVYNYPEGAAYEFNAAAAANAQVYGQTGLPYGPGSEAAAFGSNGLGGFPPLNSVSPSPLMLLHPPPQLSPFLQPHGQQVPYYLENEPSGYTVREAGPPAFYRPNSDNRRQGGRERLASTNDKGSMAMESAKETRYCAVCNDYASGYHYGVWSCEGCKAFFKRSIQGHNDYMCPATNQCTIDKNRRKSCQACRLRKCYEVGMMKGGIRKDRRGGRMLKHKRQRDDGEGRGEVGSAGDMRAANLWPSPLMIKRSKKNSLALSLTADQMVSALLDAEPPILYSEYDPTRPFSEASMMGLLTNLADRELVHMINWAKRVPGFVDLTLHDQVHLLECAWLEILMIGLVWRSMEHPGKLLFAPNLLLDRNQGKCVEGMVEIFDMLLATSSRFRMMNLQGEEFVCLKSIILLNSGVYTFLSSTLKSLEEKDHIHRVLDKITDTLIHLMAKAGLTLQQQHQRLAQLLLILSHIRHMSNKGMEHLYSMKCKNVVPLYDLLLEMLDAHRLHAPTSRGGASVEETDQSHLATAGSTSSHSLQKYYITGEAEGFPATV
Sequence of Androgen receptor (Homo sapiens) (P10275 whole entry, looked up): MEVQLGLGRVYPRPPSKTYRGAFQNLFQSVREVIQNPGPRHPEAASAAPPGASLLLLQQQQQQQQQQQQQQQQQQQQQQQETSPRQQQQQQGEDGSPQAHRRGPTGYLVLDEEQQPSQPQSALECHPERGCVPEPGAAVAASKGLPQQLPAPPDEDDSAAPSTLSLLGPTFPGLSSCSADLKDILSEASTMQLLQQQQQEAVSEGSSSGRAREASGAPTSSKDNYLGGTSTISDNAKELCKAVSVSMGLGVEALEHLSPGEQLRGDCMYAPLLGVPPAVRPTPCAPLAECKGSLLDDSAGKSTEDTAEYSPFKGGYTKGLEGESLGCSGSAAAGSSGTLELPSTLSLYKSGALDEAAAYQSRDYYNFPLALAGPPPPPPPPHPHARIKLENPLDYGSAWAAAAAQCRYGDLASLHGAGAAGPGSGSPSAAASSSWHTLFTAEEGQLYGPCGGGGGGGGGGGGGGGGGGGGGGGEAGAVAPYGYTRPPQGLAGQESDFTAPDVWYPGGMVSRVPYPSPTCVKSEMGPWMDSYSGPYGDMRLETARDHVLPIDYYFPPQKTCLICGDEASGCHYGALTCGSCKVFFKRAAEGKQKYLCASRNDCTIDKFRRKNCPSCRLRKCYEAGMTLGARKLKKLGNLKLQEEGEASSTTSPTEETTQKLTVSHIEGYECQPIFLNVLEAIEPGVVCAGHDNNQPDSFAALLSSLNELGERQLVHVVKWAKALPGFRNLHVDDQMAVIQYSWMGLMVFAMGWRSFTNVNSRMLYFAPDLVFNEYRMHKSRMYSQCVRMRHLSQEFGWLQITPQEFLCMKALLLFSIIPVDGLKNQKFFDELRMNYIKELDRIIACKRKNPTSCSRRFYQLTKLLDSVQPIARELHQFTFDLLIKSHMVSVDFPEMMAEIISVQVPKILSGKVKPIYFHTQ

CN1CCC(O)(c2ccc(F)cc2)C(C(=O)c2ccc(F)cc2)C1 (configuration not stated)
inactive: Potency [1] | Potency [2] | Potency [3] | Potency [4] | Potency [5] | Potency [6] | outcome [7] | outcome [8] | outcome [9] | outcome [10] | Potency [11] | Potency [12] | outcome [13]

CCOP(=S)(Oc1cnc(C(C)(C)C)nc1)OC(C)C (configuration not stated)
inactive: outcome [14] | Potency [15] | Potency [1] | Potency [2] | Potency [3] | Potency [4] | Potency [5] | Potency [6] | Potency [16] | outcome [7] | outcome [8] | Potency [17] | outcome [10] | Potency [12] | outcome [13]

CC(=O)CC(c1ccc(Cl)cc1)c1c(O)c2ccccc2oc1=O (configuration not stated)
inactive: Potency [18] | Potency [15] | Potency [1] | Potency [3] | Potency [4] | Potency [5] | Potency [6] | outcome [7] | outcome [8] | Potency [17] | outcome [10] | Potency [12] | outcome [13]

CCOP(=S)(OCC)SCSc1ccc(Cl)cc1
inactive: Potency [18] | Potency [15] | Potency [1] | Potency [2] | Potency [4] | Potency [5] | Potency [6] | Potency [16] | outcome [7] | outcome [8] | PLD induction [9] -3.38% [at 7.66 µM] | outcome [10] | Potency [11] | outcome [13]

OC(c1ccc(F)cc1)(c1cncnc1)c1ccccc1Cl (configuration not stated)
inactive: outcome [14] | Potency [15] | Potency [1] | Potency [2] | Potency [4] | Potency [5] | Potency [6] | Potency [16] | outcome [7] | outcome [8] | Potency [19] | Potency [17] | outcome [10] | Potency [11] | Potency [12] | outcome [13]

CCN(CC)CCOC(=O)C(C)(c1ccccc1)c1ccccc1
inactive: Potency [18] | Potency [1] | Potency [2] | Potency [4] | Potency [5] | Potency [6] | outcome [7] | Potency [17] | outcome [10] | Potency [11] | Potency [12] | outcome [13]

COc1cc(OC)nc(Oc2cccc(Oc3nc(OC)cc(OC)n3)c2C(=O)O)n1
inactive: Potency [18] | Potency [15] | Potency [1] | Potency [3] | Potency [4] | Potency [5] | Potency [16] | outcome [7] | Potency [20] | Potency [17] | outcome [10] | Potency [11] | Potency [12] | outcome [13]

Nc1cc(Cl)ccc1O
active: Potency [11] 59.1 µM | Potency [12] 29.6 µM
inactive: Potency [18] | Potency [15] | Potency [1] | Potency [2] | Potency [3] | Potency [5] | Potency [6] | Potency [16] | outcome [7] | Potency [19] | Potency [17] | outcome [10]

O=C(Nc1ccccc1)N(Cc1ccc(Cl)cc1)C1CCCC1
active: Potency [3] 21.9 µM | Potency [4] 24.5 µM
inactive: Potency [18] | Potency [15] | Potency [1] | Potency [5] | Potency [16] | outcome [7] | outcome [8] | outcome [10] | outcome [13]

CCSC(=O)N(CC)C1CCCCC1
inactive: outcome [14] | Potency [15] | Potency [1] | Potency [2] | Potency [3] | Potency [4] | Potency [5] | Potency [6] | Potency [16] | outcome [7] | outcome [8] | Potency [19] | Potency [17] | outcome [10] | Potency [11] | outcome [13]

CCOP(=O)(N=C1SCCS1)OCC
inactive: Potency [18] | Potency [15] | Potency [2] | Potency [3] | Potency [4] | Potency [5] | Potency [16] | outcome [7] | Potency [19] | Potency [17] | outcome [10] | Potency [11] | outcome [13]

Fc1ccc(C2(Cn3cncn3)OC2c2ccccc2Cl)cc1 (configuration not stated)
active: Potency [3] 43.6 µM
inactive: Potency [18] | Potency [1] | Potency [2] | Potency [16] | outcome [7] | outcome [8] | Potency [17] | outcome [10] | Potency [11] | Potency [12] | outcome [13]

Cc1coc2c1CCC(C)C2 (configuration not stated)
inactive: Potency [18] | Potency [15] | Potency [1] | Potency [3] | Potency [4] | Potency [5] | Potency [6] | Potency [16] | outcome [7] | Potency [19] | outcome [10] | Potency [11] | Potency [12] | outcome [13]

CNC(=O)Oc1c(C(C)(C)C)cc(C)cc1C(C)(C)C
inactive: outcome [14] | Potency [15] | Potency [1] | Potency [2] | Potency [3] | Potency [4] | Potency [5] | Potency [6] | Potency [16] | outcome [7] | outcome [8] | Potency [20] | Potency [17] | Potency [11] | Potency [12] | outcome [13]

CN1C(=S)CN=C(c2ccccc2)c2cc(Cl)ccc21
inactive: outcome [14] | Potency [15] | Potency [2] | Potency [3] | Potency [4] | Potency [6] | Potency [16] | outcome [7] | outcome [8] | outcome [9] | Potency [17] | outcome [10] | Potency [11] | Potency [12]

C=CCC1=C(C)[C@@H](OC(=O)[C@@H]2[C@@H](C=C(C)C)C2(C)C)CC1=O
inactive: outcome [14] | Potency [1] | Potency [5] | Potency [16] | Potency [17] | outcome [10]
active: Potency [15] 49 µM | Potency [3] 12.3 µM | Potency [4] 6.92 µM | Potency [19] 24.3 µM
